PubChem BioAssay AID1794844 (National Center for Advancing Translational Sciences (NCATS), 2023)
The whole screen tested about 2,800 compounds, of which fewer than 10 were called active. About 7% were inconclusive and are not listed. Calls come from the whole dose curve; as a rule, active = well fitted inhibition curve with a large enough effect; inconclusive = small, poorly fitted or top-dose-only effect; inactive = no such curve, though single readings can be large or run the other way. Not all results are given here.

These molecules were tested against Metallo-beta-lactamase type 2 (Klebsiella pneumoniae) (UniProt C7C422) (assay: qHTS to identify inhibitors of the New Delhi Metallo-beta-lactamase (NDM): Nitrocefin screen against the machine-based learning selections.). Conditions: NDM-1 enzyme, nitrocefin hydrolysis, absorbance 485 nm; series mostly up to 38.4 µM; activity, negative = inhibition: at the top concentration.
Metallo-beta-lactamase type 2 (Klebsiella pneumoniae), sequence (C7C422 whole entry, looked up): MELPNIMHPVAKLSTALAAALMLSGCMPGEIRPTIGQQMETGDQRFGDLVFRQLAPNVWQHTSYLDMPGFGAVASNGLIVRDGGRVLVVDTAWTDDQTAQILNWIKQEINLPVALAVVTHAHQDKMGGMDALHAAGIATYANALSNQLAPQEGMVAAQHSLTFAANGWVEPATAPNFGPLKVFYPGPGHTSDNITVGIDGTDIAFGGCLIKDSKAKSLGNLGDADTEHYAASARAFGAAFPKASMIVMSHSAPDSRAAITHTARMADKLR
Text: Assay Submitter (PI): James Inglese Ph.D., Patricia Dranchak Ph.D., Mahesh Aitha Ph.D. Assay Development and Screening Technology Laboratory (ADST) National Center for Advancing Translational Sciences (NCATS), Rockville, MD National Institute of Health (NIH), Bethesda, Maryland The metallo-beta-lactamases (MBL) are a main antibiotic resistance mechanism evolved by bacteria. There is an urgent clinical need for MBL inhibitors to mitigate this growing threat. To support a machine-based learning study, qHTS has been used to experimentally test inhibitors identified by prediction tools.
PROTOCOL TABLE (as described by Inglese et al., 2007) SEQUENCE No. (e.g., 1, 2, 3, etc.); […] (e.g., enzyme, Incubation, Reagent, etc.); VALUE; DESCRIPTION Primary Screen 1; NDM-1; 4 uL of 3 nM enzyme [2 nM final] in 50 mM HEPES (pH 7.0), 1 uM […], 0.01% Tween20; Use BioRaptr to dispense into two sets of Aurora black, clear bottom high base 1536-well plates 2; Compounds; 23 nL; Use Pin Tool (Wako) to transfer DMSO control and library compounds in DMSO 3; Incubate; >30 min 4a; Reagent; 2 uL of 50 uM nitrocefin [16.7 uM final] to one set of assay plates 4b; Reagent; 2 uL of 150 uM meropenem [50 uM final] to second set of assay plates 5a; Incubate; 15 min 5b; Incubate; 30 min 6a; Detector; Absorbance at 485 nm (bandwidth = 5 nm, 25 flashes/well) on Tecan Infinity 6b; Detector; Absorbance at 300 nm (bandwidth = 5 nm, 25 flashes/well) on Tecan Infinity NOTES (numbers refer to sequence above) 1; Column 1 of each plate received assay buffer without enzyme and columns 2-48 received enzyme for a final assay concentration of 2 nM. 2; Control plate contained DMSO in columns 1, 2, 3, and 4. 3; Compound interaction with enzyme. 4; Nitrocefin and meropenem substrates were prepared in the same assay buffer as step 1 for a final assay concentration of 16.7 uM and 50 uM, respectively, and added to all wells across respective sets of assay plates. 5; Default reader settings were applied for absorbance read at 485 nm (nitrocefin) or 300 nm (meropenem), bandwidth = 5 nm, 25 flashes/well. References: Inglese J, Shamu CE, Guy RK. 2007. Reporting data from high-throughput screening of small-molecule libraries. Nat Chem Biol. doi:10.1038/nchembio0807-438 Yasgar A, Shinn P, Jadhav A, Auld D, Michael S, Zheng W, Austin CP, Inglese J, Simeonov A. 2008. Compound Management for Quantitative High-Throughput Screening. J Lab Autom 13:79 - 89. doi:10.1016/j.jala.2007.12.004
Potency is the fitted concentration of half-maximal effect.
Throughout, for activity, negative = inhibition: % of control where 0% means no effect.

Structure (SMILES)	activity, negative = inhibition	Potency
COc1ccc(-c2cnc3[nH]cc(CC(=O)Nc4ccncc4)c3c2)cc1	42.4% [at 57.5 µM] (inactive)	
Cc1ccc(-n2nc(C)c([C@@H]3C=C[C@@H](NCc4cccc(C#N)c4)C3)c2C)cc1Cl	2.91% [at 57.5 µM] (inactive)	
COc1cccc(Nc2cc3c(cn2)CN(Cc2cccnc2)CCN3)c1	6.77% [at 57.5 µM] (inactive)	
Cc1cnc(C(=O)N2CCCC(c3nc(-c4cccnc4)no3)CCNC(=O)CC2)cn1 (centres undefined)	-3.61% (inactive)	
N#Cc1cccc(CN2CCOC[C@H]2c2ncc(-c3ccc(C(F)(F)F)cc3)[nH]2)c1	3.87% [at 57.5 µM] (inactive)	
CCCS(=O)(=O)N1CCC(Cc2nc(-c3cccnc3)n[nH]2)C1 (centres undefined)	-6.34% (inactive)	
Cc1nc(C(=O)N2CCC(c3nnc(CN4CCCC4)n3C)CC2)cs1	-8.34% (inactive)	
CC(=O)N1CCN(C(=O)C[C@@H]2c3nc(NC(=O)C4CCCCC4)sc3C[C@@H]3[C@](C)(CO)[C@H](O)CC[C@]32C)CC1	1.19% (inactive)	
CCCN1CC2(CCN(C(=O)c3ccc(C)nc3)CC2)CC1C(=O)O (centres undefined)	-5.46% (inactive)	
Cc1ccc(C(=O)N2CCN(c3nnc4cccc(C)n34)CC2)cc1F	-3.81% (inactive)	
CC(=O)N1CC[C@H](c2nc3cc(C)ccc3o2)C1	-5.97% [at 76.7 µM] (inactive)	
Cn1c(CO[C@H]2CN(C(=O)c3cccnc3)C[C@H]2F)nc2ccccc21	0.8% [at 57.5 µM] (inactive)	
Cc1cnc(C(=O)N2CCC(N3C(=O)C4(CCCC4)C3c3ccccc3)CC2)cn1 (centres undefined)	0.565% (inactive)	
COCCN1CCCC2(CCN(C(=O)c3ccccc3)C2)C1 (centres undefined)	-3.5% (inactive)	
Cc1ccc2nc(C)cc(C(=O)N3CCC(c4cc(CC(=O)O)[nH]n4)CC3)c2c1		9.45 µM (active)
CC(=O)N1CCN(c2cc(-c3noc([C@@H]4CCCN4Cc4ccccc4C)n3)ccn2)CC1	-0.621% (inactive)	
CC1(C(=O)NCCc2ccccn2)CCc2cnc(NCc3ccccc3)nc21 (centres undefined)	-0.0818% [at 57.5 µM] (inactive)	
CC(O)c1cc2n(n1)CCN(C1CCN(C(=O)c3cnccn3)CC1)C2 (centres undefined)	29% (inactive)	
COc1ccc2c(c1)nc1n2[C@@H](CNC(=O)c2ccncc2)COC1	0.0321% [at 57.5 µM] (inactive)	
CCN1CCN(C2(C(=O)NCCc3ccccc3)Cc3ccccc3C2)CC1	-0.956% (inactive)	
Cc1nc2c(C(=O)N3CCC(c4cc(CC(=O)O)[nH]n4)CC3)cccc2[nH]1		8.42 µM (active)
O=C1CO[C@H]2CN(c3nccc(C(F)(F)F)n3)C[C@H]2N1Cc1ccc(F)cc1	1.03% [at 57.5 µM] (inactive)	
Cc1cncc(C(=O)N2CC[C@@H](c3ccc4ccccc4c3)[C@H](O)C2)c1	-1.9% (inactive)	
Cc1noc(C)c1S(=O)(=O)N1C[C@@H](C(N)=O)[C@H](C2CCN(C)CC2)C1	0.0336% (inactive)	
CCC1=C(C(=O)OC)C(c2ccccc2OC)N2C(CC(=O)N3CC(C)OC(C)C3)=CSC2=N1 (centres undefined)	-17.2% (inactive)	

Structure (SMILES)	activity, negative = inhibition	Potency
COc1cc(CNC(=O)CCC2CCN(S(=O)(=O)c3ccccc3)CC2)cc(OC)c1	-10.9% (inactive)	
O=C(Nc1ccc([C@H]2OCC(=O)N(C3CCOCC3)[C@@H]2CO)cc1)c1cnccn1	317% [at 57.5 µM] (inactive)	
Cc1[nH]c2ccc(C(=O)N3CC[C@@](C)(O)[C@@H](O)C3)cc2c1C	-0.0594% (inactive)	
COCCCNC(=O)N1CC(c2nc(CCOCC3CCOCC3)no2)C1	1.08% (inactive)	
Cc1nc(C2CCCCN2C(=O)Cc2ccccc2)n[nH]1 (centres undefined)	8.61% (inactive)	
Cc1ccc2nc(C3CCCN(Cc4ccccc4)C3)[nH]c(=O)c2c1 (centres undefined)	0.6% [at 57.5 µM] (inactive)	
Nc1ccc(-c2ccc(OCCn3ccnc3)cc2)cn1	-4.87% (inactive)	
O=C1C(c2ccccc2)CC2(CCN(c3cnccn3)CC2)CN1C1CC1 (centres undefined)	0.213% (inactive)	
C[C@@]1(O)CCN(c2ncccc2C(=O)c2nccs2)C[C@@H]1O	-0.625% (inactive)	
O=C(N[C@@H]1CCN(Cc2cccc3nonc23)C[C@H]1O)c1cccnc1	-1.15% (inactive)	
CN1CCCC1c1nc(C2CN(C(=O)c3ccsc3)C2)no1 (centres undefined)	-1.68% (inactive)	
CN(C)Cc1cn(C[C@H]2C[C@@H](NC(=O)c3nc4ccccc4s3)[C@H](O)[C@@H]2O)nn1	-6.95% (inactive)	
OC(c1ccccc1)c1nc(Nc2ccc(C(F)(F)F)cc2)n[nH]1 (centres undefined)	7.39% [at 57.5 µM] (inactive)	
CN1CC2(CCN(C(=O)c3ccccc3-c3nn[nH]n3)CC2)CC1C(=O)O (centres undefined)		6.69 µM (active)
CN(Cc1cc(-c2cccs2)n[nH]1)C(=O)c1cn(CCN)nn1	3.42% (inactive)	
CN(C)c1ccc(-c2nnnn2[C@H]2CO[C@H]3[C@@H]2OC[C@@H]3NS(=O)(=O)c2ccc3ccccc3c2)cc1	-2.44% (inactive)	
Cc1noc(C)c1S(=O)(=O)N1CCCN(Cc2ccncc2)C(c2ccccc2)CC(=O)NCC1 (centres undefined)	7.54% (inactive)	
Oc1ccccc1CN1CCOC[C@H]1c1ncc(-c2cccc(Cl)c2)[nH]1	-3.86% [at 57.5 µM] (inactive)	
COC(=O)[C@H](NC(=O)[C@@H]1C[C@@H](NC(=O)c2ccncc2)CCN1S(=O)(=O)c1ccc(OC)cc1)C(C)C	-3.06% (inactive)	
O=C(C1CC1)N1CCC2(CC1)CCN(CCc1ccccc1)c1ccccc1O2	49.1% (inactive)	
Cc1ccc2c(n1)N(C)[C@H](CO)CCN(Cc1cccnc1)C2	4.8% [at 57.5 µM] (inactive)	
COc1ccc(OC)c(CN2CCC3(CC2)Nc2ccccc2NC3=O)c1	-1.47% (inactive)	
COC(=O)[C@H]1CN(C(=O)c2cccnc2)CCN1C(=O)C1CCCCC1	2.03% [at 57.5 µM] (inactive)	
Cc1noc2c(-c3cccnc3)cc(-c3cccs3)nc12	-1.29% [at 57.5 µM] (inactive)	
